# Assay results published in ChEMBL document CHEMBL3988442, “University of Dundee, Small-Polar-MMV Screening Library” (2021).
# For some assays here: Potency and affinity values are given separately.
# Assays:
# Set-up in all cases: scale not given: direction of the effect not stated beside the values
# [1] = target: Protein translocase subunit SecA (Escherichia coli (strain K12)) (UniProt P10408); assay: Assay to Identify E. coli SecA ATPase Inhibitors; assay type: functional; settings: 30 µM
# [2] = target: T1, Ubiquitin-activating enzyme e1, putative (Leishmania donovani (strain BPK282A1)) (UniProt E9BSI1); assay: Leishmania donovani Ubiquitin Activating Enzyme (LdE1); assay type: functional; settings: 30 µM
# T1 sequence (whole entry): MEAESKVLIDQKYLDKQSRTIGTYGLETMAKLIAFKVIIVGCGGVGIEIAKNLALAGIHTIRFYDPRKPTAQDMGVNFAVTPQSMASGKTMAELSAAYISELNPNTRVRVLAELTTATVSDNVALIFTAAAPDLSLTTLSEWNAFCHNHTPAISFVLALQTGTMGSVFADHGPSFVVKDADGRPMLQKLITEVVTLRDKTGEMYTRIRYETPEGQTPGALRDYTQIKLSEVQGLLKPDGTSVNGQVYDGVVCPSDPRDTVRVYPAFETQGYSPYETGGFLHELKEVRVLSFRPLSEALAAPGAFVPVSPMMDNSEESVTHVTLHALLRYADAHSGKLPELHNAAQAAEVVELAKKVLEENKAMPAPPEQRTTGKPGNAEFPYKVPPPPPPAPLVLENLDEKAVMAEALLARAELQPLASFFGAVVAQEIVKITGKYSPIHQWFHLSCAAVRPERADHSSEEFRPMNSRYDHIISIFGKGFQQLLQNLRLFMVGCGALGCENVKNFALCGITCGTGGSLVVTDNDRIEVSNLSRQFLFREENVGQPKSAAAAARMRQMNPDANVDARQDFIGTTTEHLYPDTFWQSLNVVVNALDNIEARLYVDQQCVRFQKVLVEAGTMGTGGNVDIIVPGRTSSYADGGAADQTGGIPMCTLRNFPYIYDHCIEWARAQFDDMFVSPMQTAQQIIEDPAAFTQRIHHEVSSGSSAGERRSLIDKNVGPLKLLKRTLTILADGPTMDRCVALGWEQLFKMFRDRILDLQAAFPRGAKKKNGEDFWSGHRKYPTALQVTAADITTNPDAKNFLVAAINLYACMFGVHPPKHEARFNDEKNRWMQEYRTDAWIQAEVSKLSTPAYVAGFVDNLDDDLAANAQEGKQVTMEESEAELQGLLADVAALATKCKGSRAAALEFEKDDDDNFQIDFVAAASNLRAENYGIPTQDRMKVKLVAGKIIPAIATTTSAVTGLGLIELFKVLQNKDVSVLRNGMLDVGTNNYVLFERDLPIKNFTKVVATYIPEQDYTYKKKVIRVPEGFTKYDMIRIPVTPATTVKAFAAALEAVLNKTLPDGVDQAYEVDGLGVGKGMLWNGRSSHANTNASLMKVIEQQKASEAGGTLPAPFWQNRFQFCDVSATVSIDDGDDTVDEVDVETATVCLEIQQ
# [3] = target: Sialic acid-binding Ig-like lectin 9 (Homo sapiens) (UniProt Q9Y336); assay: Hs-Siglec9 ALPHAscreen SOP 20170721; settings: 10 µM
# Sequence of Sialic acid-binding Ig-like lectin 9 (Homo sapiens) (Q9Y336 whole entry): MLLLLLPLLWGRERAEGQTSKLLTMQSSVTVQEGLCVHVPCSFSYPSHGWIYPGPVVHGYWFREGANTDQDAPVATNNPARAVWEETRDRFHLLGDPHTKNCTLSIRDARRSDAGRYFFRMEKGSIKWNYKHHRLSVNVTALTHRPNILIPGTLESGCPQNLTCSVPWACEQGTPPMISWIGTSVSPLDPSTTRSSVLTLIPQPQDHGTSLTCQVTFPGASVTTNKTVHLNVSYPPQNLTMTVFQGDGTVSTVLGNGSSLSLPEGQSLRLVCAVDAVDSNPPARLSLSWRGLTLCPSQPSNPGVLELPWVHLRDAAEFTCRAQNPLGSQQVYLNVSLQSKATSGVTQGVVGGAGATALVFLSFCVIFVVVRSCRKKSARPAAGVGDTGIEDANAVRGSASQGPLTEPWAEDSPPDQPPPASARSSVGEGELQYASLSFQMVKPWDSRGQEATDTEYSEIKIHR
# Trypanosoma cruzi = assay: Trypanosoma cruzi phosphomannomutase and mannose-1-phosphate guanylyltransferase assay; assay type: functional; settings: 10 µM
# [4] = target: T2, Arginase-2, mitochondrial (Homo sapiens) (UniProt P78540); assay: in vitro enzyme assay to detect the production of urea directly proportional to the activity of Arginase II; assay type: functional; settings: 33.3 µM; further: in the data most compounds retested in dose-response had high values
# T2 sequence (whole entry): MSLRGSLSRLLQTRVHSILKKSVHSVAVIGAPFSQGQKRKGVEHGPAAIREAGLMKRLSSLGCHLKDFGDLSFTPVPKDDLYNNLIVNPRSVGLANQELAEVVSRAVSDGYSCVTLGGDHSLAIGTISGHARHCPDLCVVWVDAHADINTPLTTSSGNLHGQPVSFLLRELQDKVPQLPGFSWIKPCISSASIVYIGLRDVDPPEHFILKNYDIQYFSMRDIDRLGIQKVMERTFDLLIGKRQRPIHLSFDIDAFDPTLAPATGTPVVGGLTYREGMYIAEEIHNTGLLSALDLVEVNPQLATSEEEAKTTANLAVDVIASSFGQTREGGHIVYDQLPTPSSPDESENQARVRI
# [5] = target: T3, Proteasome subunit beta (Trypanosoma cruzi) (UniProt O96673); assay: Trypanosoma cruzi proteasome chymotrypsin-like activity (TcProtChymo) assay.; further: in the data most compounds retested in dose-response had high values; assay type: functional; settings: 9.37 µM
# T3 sequence (whole entry): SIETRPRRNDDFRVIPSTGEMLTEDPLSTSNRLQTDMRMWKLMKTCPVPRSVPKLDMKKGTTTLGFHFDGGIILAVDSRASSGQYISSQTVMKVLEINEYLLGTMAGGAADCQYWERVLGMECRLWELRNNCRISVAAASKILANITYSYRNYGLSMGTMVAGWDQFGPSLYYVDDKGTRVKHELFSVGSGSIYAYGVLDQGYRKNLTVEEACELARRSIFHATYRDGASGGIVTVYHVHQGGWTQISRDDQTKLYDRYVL
# Homo sapiens = species on record: Homo sapiens; assay: To identify inhibition of the IFN signalling (Jak-Stat) pathway via expression of an eGFP reporter gene under the control of an IFN-stimulated response element (ISRE) containing MxA promoter.; assay type: functional; settings: 30 µM
# [6] = target: T4, Tyrosyl-tRNA synthetase, putative (Trypanosoma cruzi (strain CL Brener)) (UniProt Q4DSP6); assay: Trypanosoma cruzi tyrosyl tRNA synthetase (TcYRS) _High Tyrosine SOP; assay type: functional; settings: 30 µM; further: in the data most compounds retested in dose-response had high values
# T4 sequence (whole entry): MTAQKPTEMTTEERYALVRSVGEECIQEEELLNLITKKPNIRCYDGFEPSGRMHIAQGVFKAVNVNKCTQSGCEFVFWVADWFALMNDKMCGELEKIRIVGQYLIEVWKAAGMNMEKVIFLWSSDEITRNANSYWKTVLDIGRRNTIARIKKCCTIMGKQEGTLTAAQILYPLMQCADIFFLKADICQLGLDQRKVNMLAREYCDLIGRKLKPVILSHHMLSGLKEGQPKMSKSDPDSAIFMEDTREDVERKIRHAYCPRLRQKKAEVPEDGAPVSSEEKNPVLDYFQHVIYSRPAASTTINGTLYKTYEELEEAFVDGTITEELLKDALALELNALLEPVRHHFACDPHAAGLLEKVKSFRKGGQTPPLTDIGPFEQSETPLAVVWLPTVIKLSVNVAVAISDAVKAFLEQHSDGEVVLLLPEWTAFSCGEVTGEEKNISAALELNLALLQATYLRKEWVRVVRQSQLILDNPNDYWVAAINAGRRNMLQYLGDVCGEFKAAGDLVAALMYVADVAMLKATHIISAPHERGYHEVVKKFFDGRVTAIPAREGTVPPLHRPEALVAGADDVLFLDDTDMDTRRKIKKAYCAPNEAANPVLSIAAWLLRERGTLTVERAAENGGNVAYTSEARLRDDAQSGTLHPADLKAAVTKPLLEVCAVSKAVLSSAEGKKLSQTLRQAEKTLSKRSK
# [7] = target: T4, Tyrosyl-tRNA synthetase, putative (Trypanosoma cruzi (strain CL Brener)); assay: Trypanosoma cruzi tyrosyl tRNA synthetase (TcYRS) SOP; assay type: functional; settings: 30 µM
# [8] = target: Chromo domain-containing protein 1 (Saccharomyces cerevisiae (strain ATCC 204508 / S288c) (Baker's yeast)) (UniProt P32657); assay: ScCHD-1 Enzyme Inhibition Assay; assay type: functional; settings: 30 µM; further: in the data most compounds retested in dose-response had high values
# Sequence of Chromo domain-containing protein 1 (Saccharomyces cerevisiae (strain ATCC 204508 / S288c) (Baker's yeast)) (P32657 whole entry, the tested form may be a part): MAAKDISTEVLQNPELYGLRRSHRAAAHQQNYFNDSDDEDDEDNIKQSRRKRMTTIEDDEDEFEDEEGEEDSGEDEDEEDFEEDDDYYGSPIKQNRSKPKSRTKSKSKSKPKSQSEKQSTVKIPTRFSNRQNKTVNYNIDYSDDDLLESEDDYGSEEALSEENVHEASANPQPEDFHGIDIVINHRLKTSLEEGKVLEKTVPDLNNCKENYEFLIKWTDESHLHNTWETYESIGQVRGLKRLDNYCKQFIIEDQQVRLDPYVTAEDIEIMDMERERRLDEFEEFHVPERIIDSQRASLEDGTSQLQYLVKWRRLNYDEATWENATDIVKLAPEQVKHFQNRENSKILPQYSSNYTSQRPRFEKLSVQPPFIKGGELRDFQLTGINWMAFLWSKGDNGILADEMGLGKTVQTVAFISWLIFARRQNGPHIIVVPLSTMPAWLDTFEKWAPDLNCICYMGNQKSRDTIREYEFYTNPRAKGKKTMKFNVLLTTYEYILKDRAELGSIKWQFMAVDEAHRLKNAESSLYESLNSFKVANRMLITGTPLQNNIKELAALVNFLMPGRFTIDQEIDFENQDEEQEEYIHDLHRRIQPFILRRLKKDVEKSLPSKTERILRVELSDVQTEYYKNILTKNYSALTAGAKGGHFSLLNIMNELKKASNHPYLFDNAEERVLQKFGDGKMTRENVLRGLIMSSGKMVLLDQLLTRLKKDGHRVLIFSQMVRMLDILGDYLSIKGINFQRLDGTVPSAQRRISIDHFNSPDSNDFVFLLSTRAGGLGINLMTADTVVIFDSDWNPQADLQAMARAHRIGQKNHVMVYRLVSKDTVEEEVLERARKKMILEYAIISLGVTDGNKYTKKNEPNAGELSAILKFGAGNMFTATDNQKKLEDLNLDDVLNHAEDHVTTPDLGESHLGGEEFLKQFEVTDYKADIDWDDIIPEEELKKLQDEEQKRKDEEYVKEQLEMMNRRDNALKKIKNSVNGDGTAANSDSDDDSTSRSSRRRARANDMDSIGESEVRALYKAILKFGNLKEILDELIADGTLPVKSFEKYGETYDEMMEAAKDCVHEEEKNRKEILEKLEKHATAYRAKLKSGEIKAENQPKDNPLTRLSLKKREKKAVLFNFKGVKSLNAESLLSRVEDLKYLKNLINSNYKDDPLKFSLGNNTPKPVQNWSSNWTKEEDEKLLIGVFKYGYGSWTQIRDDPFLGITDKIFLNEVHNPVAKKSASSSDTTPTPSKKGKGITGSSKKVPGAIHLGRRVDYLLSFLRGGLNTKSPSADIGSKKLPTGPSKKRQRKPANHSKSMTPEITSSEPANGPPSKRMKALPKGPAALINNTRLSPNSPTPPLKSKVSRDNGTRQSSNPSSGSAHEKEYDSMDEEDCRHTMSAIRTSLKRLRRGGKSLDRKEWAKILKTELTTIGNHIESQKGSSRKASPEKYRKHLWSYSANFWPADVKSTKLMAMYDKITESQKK
# Sequence of Protein translocase subunit SecA (Escherichia coli (strain K12)) (P10408 whole entry): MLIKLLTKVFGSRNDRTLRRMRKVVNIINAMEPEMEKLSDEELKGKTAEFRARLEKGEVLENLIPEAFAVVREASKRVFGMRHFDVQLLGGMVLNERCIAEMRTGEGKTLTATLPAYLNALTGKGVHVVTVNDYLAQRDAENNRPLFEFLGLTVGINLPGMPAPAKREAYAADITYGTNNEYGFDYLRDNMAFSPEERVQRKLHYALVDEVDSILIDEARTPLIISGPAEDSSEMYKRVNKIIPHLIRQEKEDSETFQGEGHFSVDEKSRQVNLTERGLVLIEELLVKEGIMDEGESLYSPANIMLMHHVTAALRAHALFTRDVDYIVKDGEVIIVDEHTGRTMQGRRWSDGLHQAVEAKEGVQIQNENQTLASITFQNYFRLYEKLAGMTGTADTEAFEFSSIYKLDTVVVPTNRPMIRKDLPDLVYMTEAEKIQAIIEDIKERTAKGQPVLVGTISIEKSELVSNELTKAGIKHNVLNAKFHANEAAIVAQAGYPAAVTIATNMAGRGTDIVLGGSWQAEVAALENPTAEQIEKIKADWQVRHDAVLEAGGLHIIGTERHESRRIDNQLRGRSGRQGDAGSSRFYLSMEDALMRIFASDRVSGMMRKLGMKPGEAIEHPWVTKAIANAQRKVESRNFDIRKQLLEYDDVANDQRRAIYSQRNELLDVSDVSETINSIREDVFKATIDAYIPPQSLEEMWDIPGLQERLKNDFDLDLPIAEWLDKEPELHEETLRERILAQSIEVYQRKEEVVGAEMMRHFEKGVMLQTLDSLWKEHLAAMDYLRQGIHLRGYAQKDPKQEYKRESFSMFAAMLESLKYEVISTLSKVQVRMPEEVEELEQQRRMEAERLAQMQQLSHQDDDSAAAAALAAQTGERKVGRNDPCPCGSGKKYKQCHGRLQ
Structure (SMILES),Percent Effect [1],Percent Effect [2],Percent Effect [3],Percent Effect (Trypanosoma cruzi),Percent Effect [4],Percent Effect [5],Percent Effect (Homo sapiens),Percent Effect [6],Percent Effect [7],Percent Effect [8]
Cc1cnn(CC2CCCN2CC(=O)Nc2nc(C)cs2)c1 (stereo not given),-2%,7.79%,11.1%,0.746%,5.12%,-1.4%,2.04%,12.8%,21.2%,-5.41%
CCN1CCN(c2ccc(CNC(=O)c3ccc(Cl)o3)cn2)CC1,-0.96%,21.3%,-3.96%,2.41%,6.21%,18.4%,0.841%,7.89%,15.4%,-10.4%
CCc1nccn1C1CCCN(C(=O)c2csc(COC)n2)C1 (stereo not given),-5.68%,10.4%,12.8%,-5.78%,-1.43%,7.89%,13.9%,4.9%,9.41%,-5.76%
CS(=O)(=O)c1ccc(NC(=O)NCc2ccc3c(c2)CCC3)cn1,-2.45%,0%,-3.31%,4.04%,-38.9%,-6.06%,4.37%,5.26%,8.43%,-1.11%
Cc1cc(CNc2cc(Cl)ccc2OCCS(C)(=O)=O)no1,-0.942%,5.13%,-13.6%,7.42%,-1.23%,-4.01%,-4.69%,2.39%,10.8%,0.127%
Cc1cc(NCc2cc3n(n2)CCCN(S(C)(=O)=O)C3)ncn1,-8.82%,2.7%,4.07%,3.59%,5.94%,4.97%,0.911%,3.72%,12.2%,0.638%
Cc1nn(C)cc1CCC(=O)N1CCCC(n2cncn2)C1 (stereo not given),-2.9%,2.67%,3.45%,1.21%,7.98%,2.97%,-4%,3.68%,10.3%,-4.09%
COCCOc1cccc(C(=O)N2CCCC(n3ccnc3C)C2)c1 (stereo not given),-2.56%,13%,8.18%,4.85%,-2.25%,0.877%,1.8%,0%,18.8%,-12.3%
Cc1ccccc1OCCC(=O)N1CCCC(n2cncn2)C1 (stereo not given),-5.79%,5.13%,4.87%,0.657%,5.33%,4.52%,0.995%,1.44%,10.8%,-3.4%
CCOCC1CC2(CCN(C(=O)c3ccccc3F)CC2)CO1 (stereo not given),-6.56%,6.49%,-7.4%,-3.41%,-7.29%,-0.794%,-3.95%,2.63%,7.69%,-0.095%
Cc1ccc(S(=O)(=O)N2CCOc3ccccc32)cc1C(=O)O,-0.902%,-5.13%,-13.7%,-1.03%,1.23%,11.5%,1.07%,-7.18%,6.02%,-6.35%
Cc1noc(C)c1C(=O)N1C[C@H]2CCC[C@@]2(COc2ccccn2)C1,-6.59%,11.7%,1.71%,8.28%,-7.29%,12.3%,-28.1%,3.68%,12.8%,-2.44%
Cn1cc(C(=O)NC2CCN(Cc3ccn(C)c(=O)c3)CC2)cn1,-0.0592%,-7.69%,-4.2%,-1.41%,4.51%,3.67%,26.8%,-1.44%,-3.61%,-4.65%
O=C(NCCc1ccccc1)C1CCCN(c2ccc3nncn3n2)C1 (stereo not given),-3.44%,2.7%,-1.4%,-8.05%,1.75%,17.6%,-5.46%,5.85%,7.32%,-3.81%
